This passage reports AC50 results from PubChem BioAssay AID2284198 (EPA ToxCast).

Calls of active or inactive are those of the source. Rule for the calls: active = hit-call score of the fitted dose curve at least 0.9, where 1 is the maximum; inactive = score below 0.9.

human Adenosine Transporter, SLC29A1 (gene 2030), sequence (Q99808 whole entry, looked up): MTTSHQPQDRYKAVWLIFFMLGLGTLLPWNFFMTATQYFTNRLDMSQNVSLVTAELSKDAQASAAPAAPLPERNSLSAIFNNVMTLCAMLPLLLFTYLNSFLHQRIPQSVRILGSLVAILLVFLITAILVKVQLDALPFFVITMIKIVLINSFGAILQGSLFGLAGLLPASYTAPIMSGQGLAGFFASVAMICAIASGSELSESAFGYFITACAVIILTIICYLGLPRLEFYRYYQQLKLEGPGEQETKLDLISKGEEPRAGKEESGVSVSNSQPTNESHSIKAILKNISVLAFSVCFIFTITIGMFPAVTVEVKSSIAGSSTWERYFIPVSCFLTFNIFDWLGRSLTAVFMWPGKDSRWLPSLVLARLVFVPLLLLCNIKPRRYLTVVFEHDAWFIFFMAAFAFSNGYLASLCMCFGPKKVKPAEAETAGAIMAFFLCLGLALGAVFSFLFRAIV

For the test, the target named is human Adenosine Transporter, SLC29A1 (gene 2030) (UniProt Q99808). The experiment in a line: ERF_TW_TR_hSLC35B3: Eurofins (ERF) Transporter Radioligand Binding LeadHunter Assay for human Adenosine Transporter Antagonism. As to the method:
ERF_TW_TR_hSLC35B3 is a biochemical, single-readout assay that uses extracted gene-proteins in a cell-free assay. Measurements were taken 1 hour after chemical dosing in a 96-well plate. See Adenosine Human Transporter Binding (Antagonist Radioligand) Assay, Panlabs.ERF_TW_TR_hSLC35B3 is an assay component calculated from the ERF_TW_TR_hSLC35B3 assay. It is designed to measure radioligand binding using a type of binding reporter as detected by scintillation counting with radiometry technology.Data from the assay component ERF_TW_TR_hSLC35B3 was analyzed at the assay endpoint, ERF_TW_TR_hSLC35B3, in the positive analysis fitting direction relative to DMSO as the negative control and baseline of activity. Using a type of binding reporter, loss-of-signal activity can be used to understand changes in transporter binding as they relate to gene SLC29A1. To generalize the intended target to other relatable targets, this assay endpoint is annotated to the transporter intended target family, where the subfamily is nucleoside transporter.
This assay measures binding of [3H]Nitrobenzylthioinosine to sites associated with the transporter of adenosine. Human adenosine transporter membranes are prepared in Tris-HCl buffer pH 7.4. A 24 ug aliquot of membrane is incubated with 0.5 nM [3H]Nitrobenzylthioinosine for 60 minutes at 25C. Non-specific binding is estimated in the presence of 5 uM nitrobenzylthioinosine. Membranes are filtered and washed, the filters are then counted to determine [3H]Nitrobenzylthioinosine specifically bound. Compounds are screened at 10 uM.Test Sample Requirements: Minimum for 1) Screen: 25 ul of 10 mM stock -OR- 1 mg (pre-weighed). 2) Dose Response: 60 ul of 10 mM stock -OR- 1 mg (pre-weighed).
In general, AC50 refers to the midpoint of the concentration-response curve, whichever way the signal moves. As for `COc1cc(/C=C/C(=O)CC(=O)/C=C/c2ccc(O)c(OC)c2)ccc1O`, the half-maximal activity concentration (AC50) was 98 nM (active).

For the compound `COc1cc(CCC(=O)CC(=O)CCc2ccc(O)c(OC)c2)ccc1O`, the AC50 is 574 nM (active). Consider `O=C(/C=C/c1ccc(O)cc1)CC(=O)/C=C/c1ccc(O)cc1`, for which the AC50 is 153 nM (active).
